{
  "source": "PubChem BioAssay",
  "data": [
    {"assay": "basal RPMI8226 mitochondrial membrane potential changes, profiling panel, cell-based, JC-1 fluorescence, 24 h, 100 nL compound (AID 1169); note: test concentration not given here", "conditions": "RPMI8226 myeloma, JC-1 mitochondrial potential fluorescence, higher = more signal", "values": [
      {"smiles": "COCCOC(=O)N1C(=O)[C@@]2(c3cc(C#Cc4ccc(OC)cc4)ccc31)[C@H](c1ccc(OCCO)cc1)N1[C@H](c3ccccc3)[C@H](c3ccccc3)OC(=O)[C@H]1[C@@H]2C(=O)NC[C@H](O)c1ccccc1", "z-score": -0.68},
      {"smiles": "CC1CC/C=C\\[C@H]2OC34C=CCN(Cc5ccccc5)C(=O)[C@H]3N(CCCCCCO)C(=O)[C@@H]4C2C(=O)O1", "note": "(stereo partly specified)", "z-score": 0.62},
      {"smiles": "[N-]=[N+]=Nc1ccccc1[C@@H]1OC(c2ccc(OCCCO)cc2)=N[C@]1(CCS(=O)(=O)c1ccccc1)C(=O)NCC(O)CO", "note": "(stereo partly specified)", "z-score": -0.0226},
      {"smiles": "COC(=O)[C@@]1(Cc2ccccc2)[C@H]2c3cc(C(=O)N(C)C)n(CCSC(=N)N)c3C[C@H]2CN1C(=O)c1ccccc1", "z-score": -0.889},
      {"smiles": "CC(C)[Si](C#CCCc1ccccc1)(O[C@H](c1ccccc1)c1cn(Cc2ccccc2)nn1)C(C)C", "z-score": -0.631},
      {"smiles": "O=C(NCc1ccc(F)cc1)[C@H]1C[C@H]2C(=O)N3CCC[C@H]3C(=O)N2[C@H]1c1ccc(O)cc1", "z-score": 0.207},
      {"smiles": "COC(=O)[C@]1(Cc2ccccc2)N=C(c2ccc(OCCCO)cc2)O[C@@H]1c1ccccc1CN=[N+]=[N-]", "z-score": -1.12},
      {"smiles": "CC(C)C[C@@H]1NC(=O)[C@@H]2C[C@H](C(=O)NCCCCCCNC(=O)CS)[C@H](c3cccc(OCCO)c3)N2C1=O", "z-score": -0.217},
      {"smiles": "O=C1O[C@@H](c2ccccc2)[C@@H](c2ccccc2)N2[C@@H](c3ccc(OCCO)cc3)[C@]3(C(=O)Nc4ccc(C#CCCO)cc43)[C@@H](C(=O)O)[C@H]12", "z-score": 0.284},
      {"smiles": "CCCC[C@H]1C[C@@H]1[C@@H]1N(C(C)=O)[C@H](c2cccc(OC)c2)CC12CC2", "z-score": -0.172},
      {"smiles": "C=C(COC)/C(=C/C[C@@H](OC(C)=O)c1ccccc1OCCO)c1cnc2ccccc2c1", "z-score": 0.328},
      {"smiles": "CN(C)CCCNC(=O)[C@@]1(C)c2ccccc2C(=O)N(Cc2ccc(OC(F)(F)F)cc2)[C@H]1c1ccc(CO)cc1", "z-score": -0.136},
      {"smiles": "C=CC[C@]1(C(=O)NCC(O)CO)COC(c2ccc(OCCCO)cc2)=N1", "note": "(stereo partly specified)", "z-score": 0.00774},
      {"smiles": "C=CCC(OC(C)=O)[C@@H]1[C@@H](N(Cc2cccc3ccccc23)C(=O)c2ccc(-c3ccccc3)cc2)c2cc(OCCCO)ccc2N1C(=O)Cc1ccc2ccccc2c1", "note": "(stereo partly specified)", "z-score": -0.342},
      {"smiles": "CCCCCC1=C2CNC(CC(C)C)(C(=O)OC)C=C2C(C)C1=O", "note": "(stereo unspecified)", "z-score": -0.324},
      {"smiles": "CN1C(=O)[C@@H]2[C@@H](CC(COc3ccccc3)=C3[C@@H](CCc4ccccc4)OB(O)C[C@@H]32)C1=O", "z-score": 0.122},
      {"smiles": "COC(=O)[C@@]1(Cc2ccc(OC)cc2)[C@H]2c3cc(C(=O)N4CCCC4)n(Cc4ccc(C(F)(F)F)nc4)c3C[C@H]2CN1C(=O)c1ccccc1", "z-score": -0.779},
      {"smiles": "C=CCC(OC(C)=O)[C@@H]1[C@@H](N(Cc2cc3ccccc3o2)C(=O)Cc2ccc(OC)cc2)c2cc(OCCCO)ccc2N1C(=O)c1ccc2ccccc2n1", "note": "(stereo partly specified)", "z-score": -0.617},
      {"smiles": "[N-]=[N+]=Nc1ccccc1[C@@H]1OC(c2ccc(OCCCO)cc2)=N[C@]1(Cc1ccccc1)C(=O)NCCN1CCOCC1", "z-score": -1.26},
      {"smiles": "COc1ccc(C(=O)Nc2cccc(CN3C(=O)[C@]4(O[C@H](CC(=O)N5Cc6ccccc6C[C@H]5CO)[C@@H]([Si](C)(C)c5ccc(OC)cc5)[C@@H]4C)c4ccccc43)c2)cc1", "z-score": -0.93},
      {"smiles": "C=CCN1C(=O)[C@@]2(O[C@@H](CCn3cc([C@H](O)c4ccccc4)nn3)[C@H]([Si](C)(C)c3ccc(OC)cc3)[C@H]2C)c2cc(N3C(=O)c4cccc5cccc3c45)ccc21", "z-score": -0.929},
      {"smiles": "CC(C)(C)N1CC=CC23O[C@@H]4/C=C\\CCCOC(=O)C4[C@H]2C(=O)N(CCCCCO)[C@@H]3C1=O", "note": "(stereo partly specified)", "z-score": 0.116},
      {"smiles": "CN(C)CCCC[C@@H]1NC(=O)[C@@H]2C[C@H](C(=O)NCCCCCCNC(=O)CS)[C@H](c3ccc(O)cc3)N2C1=O", "z-score": -0.223},
      {"smiles": "CC1CC/C=C\\[C@H]2OC34C=CCN(CCN5CCOCC5)C(=O)[C@H]3N(CCCO)C(=O)[C@@H]4C2C(=O)O1", "note": "(stereo partly specified)", "z-score": 0.741},
      {"smiles": "COc1ccccc1CN1C(=O)c2ccccc2[C@](Cc2ccccc2I)(C(=O)NCC(C)C)[C@@H]1c1ccc(CO)cc1", "z-score": -0.38},
      {"smiles": "COCC(=C=CC[C@H](O)c1ccccc1OCCO)C[C@H](O)COCc1ccccc1", "z-score": -0.138},
      {"smiles": "O=C(NC1CC1)[C@@H]1c2ccccc2C(=O)N(Cc2ccc(OC(F)(F)F)cc2)[C@H]1c1ccc(CO)cc1", "z-score": -0.261},
      {"smiles": "O=C1C2C=CC(C(O)c3c(F)cccc3Cl)N(Nc3ccc([N+](=O)[O-])cc3)C2C(=O)N1c1ccccc1", "note": "(stereo unspecified)", "z-score": -0.209},
      {"smiles": "C[C@@H]1NC(=O)C([C@@H](C)OCc2ccccc2)NC(=O)[C@@]23C(=O)N[C@@H](Cc4ccccc4)C2[C@H](C)[C@@]2(C)O[C@H]2C3/C=C/C/C=C\\CNC1=O", "note": "(stereo partly specified)", "z-score": 0.514},
      {"smiles": "CC1CC/C=C\\[C@H]2OC34C=CCN(c5ccc(Cl)cc5)C(=O)[C@H]3N(CCCCCCO)C(=O)[C@]4(C)C2C(=O)O1", "note": "(stereo partly specified)", "z-score": 1.03},
      {"smiles": "CC1=C([C@H](O)CCc2ccccc2)[C@H](CO)n2c(=O)n(-c3ccccc3)c(=O)n2C1", "z-score": -0.237},
      {"smiles": "CCOC(=O)C[C@H]1[C@H](OC(=O)Cc2ccc3c(c2)OCO3)[C@@H](NC(=O)Cc2ccc(OC)cc2)c2cc(OCCCO)ccc2N1C(=O)Cc1ccc(OC)cc1", "z-score": 0.229},
      {"smiles": "COc1ccc(C(O)C2C=CC3C(=O)NC(=O)C3N2Nc2ccc(Cl)cc2Cl)c2ccccc12", "note": "(stereo unspecified)", "z-score": -1.1},
      {"smiles": "C=C1C(=O)C=C2CN(C(=O)c3ccccc3)[C@@](Cc3ccc(OC)cc3)(C(=O)OC)[C@@H]12", "z-score": -0.908},
      {"smiles": "COC(=O)[C@@]1(Cc2ccccc2)[C@H]2c3cc(C(=O)N(C)C)n(Cc4ccc(S(C)(=O)=O)cc4)c3C[C@H]2CN1C(=O)c1ccccc1", "z-score": -0.656},
      {"smiles": "CCCNC(=O)[C@@]1(c2ccc([N+](=O)[O-])cc2)CC(=O)N(C(C)C)[C@@H]1c1ccc(CO)cc1", "z-score": 0.195}
    ]}
  ]
}
